From PMC4336329 (PLoS ONE, 2015)
About 14,000 (4.5%) of roughly 310,000 compounds showed an effect of 50% or more. The effect is printed as a negative number. Many of the other results were omitted from the sample, so strong results are more common in it than they were.

What follows are compounds tested against human ether-à-go-go-related gene (hERG) potassium channel (human, UniProt Q12809) (assay: primary screen, population patch clamp on CHO cells stably expressing hERG; higher = less effect of the substance).
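Also: peak tail current of the secondary pulse compared with the same well before compound.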

Chain of human ether-à-go-go-related gene (hERG) potassium channel (Q12809 whole entry, looked up): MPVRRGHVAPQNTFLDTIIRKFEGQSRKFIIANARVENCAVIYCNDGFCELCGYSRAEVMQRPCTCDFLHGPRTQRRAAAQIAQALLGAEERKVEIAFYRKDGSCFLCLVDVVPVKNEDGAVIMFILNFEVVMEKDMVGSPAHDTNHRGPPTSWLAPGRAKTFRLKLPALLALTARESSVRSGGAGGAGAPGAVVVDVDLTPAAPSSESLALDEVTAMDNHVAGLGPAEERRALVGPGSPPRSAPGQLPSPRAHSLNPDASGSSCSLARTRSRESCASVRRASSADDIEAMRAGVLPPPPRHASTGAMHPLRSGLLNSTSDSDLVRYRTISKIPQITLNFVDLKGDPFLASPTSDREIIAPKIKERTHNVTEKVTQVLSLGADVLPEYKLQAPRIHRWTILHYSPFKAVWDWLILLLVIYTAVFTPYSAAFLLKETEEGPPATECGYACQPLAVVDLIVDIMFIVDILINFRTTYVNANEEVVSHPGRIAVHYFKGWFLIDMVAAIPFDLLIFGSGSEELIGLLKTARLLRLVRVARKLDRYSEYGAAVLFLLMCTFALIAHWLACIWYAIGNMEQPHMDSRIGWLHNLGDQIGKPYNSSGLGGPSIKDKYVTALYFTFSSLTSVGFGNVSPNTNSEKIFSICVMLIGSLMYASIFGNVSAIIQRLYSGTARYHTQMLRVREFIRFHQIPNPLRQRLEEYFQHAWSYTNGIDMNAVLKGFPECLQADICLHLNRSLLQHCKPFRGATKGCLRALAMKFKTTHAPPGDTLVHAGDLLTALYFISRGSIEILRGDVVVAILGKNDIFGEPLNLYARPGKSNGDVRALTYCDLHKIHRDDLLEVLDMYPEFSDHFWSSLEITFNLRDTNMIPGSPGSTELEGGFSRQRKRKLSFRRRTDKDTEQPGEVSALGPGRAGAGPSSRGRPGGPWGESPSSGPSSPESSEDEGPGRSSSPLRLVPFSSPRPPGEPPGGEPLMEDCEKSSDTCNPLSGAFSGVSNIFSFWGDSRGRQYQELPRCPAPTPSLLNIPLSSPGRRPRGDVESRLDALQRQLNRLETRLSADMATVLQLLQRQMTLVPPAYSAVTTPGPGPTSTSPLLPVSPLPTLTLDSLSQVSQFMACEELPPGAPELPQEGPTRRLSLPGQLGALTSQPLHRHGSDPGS

SMILES | hERG current change (%, negative = inhibition) at 10uM
CC1=C(C)C(=O)N(C(C)CCc2ccccc2)C1=O (centres unmarked) | 4.9%
O=C(CN(c1ccccc1)S(=O)(=O)c1ccccc1[N+](=O)[O-])Nc1cccnc1 | -21.1%
O=C1N/C(=C/c2ccc(N3CCOCC3)cc2)C(=O)N1Cc1ccc(F)cc1 | 22.1%
CCc1ccccc1NC(=O)Cc1cn(C)c2ccccc12 | 3.59%
Cc1cc(C)nc(N2CCCC(CCC(=O)NCc3ccc(F)c(F)c3)C2)n1 (centres unmarked) | -1.25%
CCOC(=O)c1c2c3c(cccc3[nH]c1=O)C(=O)c1ccccc1-2 | 17.6%
COc1cc(OC)c2c(C)cc(=O)oc2c1C(CCN1CCN(c2ccccc2)CC1)c1ccc2c(c1)OCO2 (centres unmarked) | -11.1%
Cc1c(C(=O)N(C)C)c2ccc(Cl)cc2n1O | 15.6%
Cc1cc(OCC(O)CN2CCc3ccccc3C2)cc(C(C)C)c1.Cl (centres unmarked) | -56.2%
Cc1ccccc1-c1nc(CN2CCC(C(=O)NCCCN3CCCC(C)C3)CC2)c(C)o1 (centres unmarked) | 28.6%
COCC1CCCCC1OS(N)(=O)=O (centres unmarked) | 5.38%
O=C(Nc1ccccc1N1CCOCC1)c1ccc(F)c(S(=O)(=O)N2CCOCC2)c1 | -12.6%
N#Cc1c(C(F)(F)F)cc(-c2ccc(F)cc2)nc1SCC(=O)O | 6.06%
CCOc1ccc2nc(N3CCCC(C(=O)NCCCN4CC(C)CC(C)C4)C3)sc2c1 (centres unmarked) | -48.8%
CCSc1nc2c(c(=O)n1-c1ccc(F)cc1)SCC2 | -4.12%
COc1ccc(CNC(=O)CN(Cc2ccc(OC)cc2)C(=O)c2csnn2)cc1 | -57.5%
COC(=O)c1c(NC(=O)CCCC(=O)O)sc2c1CCCCC2 | 12.2%
COc1ccc(CCN(C)CC(O)COC(c2ccc(F)cc2)c2ccc(F)cc2)cc1OC (centres unmarked) | -79.2%
Cl.O=C(NCCCn1ccnc1)c1ccc(F)cc1 | -2.81%
Cc1cccc2cc(CN(CC3CCCO3)C(=S)Nc3ccccc3)c(=O)[nH]c12 (centres unmarked) | 2.39%
Cc1ccc(CN2CC[C@H]3C=CCc4cccc(c43)C2)cc1 | -22.1%

SMILES | hERG current change (%, negative = inhibition) at 10uM
CN(C)CCCNCC(=O)Nc1ccc(Cl)cc1C(=O)c1ccccc1.O=C(O)C(=O)O | -69%
COc1ccc(/C=C/C(=O)OCC(=O)NCc2ccco2)cc1OC | -72%
CC(Oc1ccccc1F)c1nnc(SCC(=O)NCc2ccc3c(c2)OCO3)o1 (centres unmarked) | -32.1%
Cn1c(N2CCC(C(N)=O)CC2)nc2c1c(=O)n(Cc1cccc(Br)c1)c(=O)n2C | -64.7%
Cl.O=C(CCN1CCCCC1)c1ccc2c(c1)OCCO2 | 4.82%
N#Cc1cc(Sc2ccccn2)c([N+](=O)[O-])cc1C#N | -18.9%
c1cnc2ccc(C(c3nnnn3C3CCCC3)N3CCN4CCCC4C3)cc2c1 (centres unmarked) | -45.2%
N#Cc1ccccc1CSc1nc(N2CCCCC2)nc(N2CCCCC2)n1 | 5.79%
CSc1cccc(CN2CCCC(CNC(=O)c3ccc(F)cc3)C2)c1 (centres unmarked) | -74.1%
CCOc1ccc(CN2CCN(Cc3cnc(-c4ccccc4)s3)CC2CCO)cc1 (centres unmarked) | -90.7%
Cc1ccccc1NS(=O)(=O)c1cc(C(=O)NCc2ccco2)ccc1C | -20.3%
COc1ccc(N2CC(C(=O)NCc3nnnn3-c3ccc(C)c(C)c3)CC2=O)cc1 (centres unmarked) | -19.6%
COc1ccc(NC(=O)CSCC(=O)Nc2ccccc2N2CCCC2)cc1 | -7.76%
COc1ccc(C(=O)C2CCCN(C3CSCCSC3)C2)c(C)c1 (centres unmarked) | -13%
Cc1cc(C(=O)CN2C(=O)NC3(CCCCC3)C2=O)c(C)n1-c1ccc2c(c1)OCO2 | -56.4%
NNC(=O)c1sccc1OCc1ccc(Cl)cc1Cl | -18.5%
CC1CCCCC1NC(=O)CCN1C(=O)C2C3C=CC(C3)C2C1=O (centres unmarked) | 13%
CCCN1CCC(NC23CC4CC(CC(C4)C2)C3)CC1 | 22.1%
COc1ccc(-n2c(CN3CCOCC3)nc3ccccc3c2=O)c(OC)c1 | 22.9%
Cc1ccccc1CNC(=O)/C=C\C(=O)O | 3.23%
